This passage reports outcome and AC50 results from PubChem BioAssay (EPA / NIEHS).

Assay [1] is described as follows: ATG_M_61_CIS: Attagene CIS-FACTORIAL HepG2 Assay for M61 Transcription Factor (Internal Marker) (AID 2282937). The conditions noted are these: HepG2 Attagene CIS-FACTORIAL M61 internal marker reporter; actives raise or lower the signal. An outline of the steps: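 Readout is reporter mRNA by RT-PCR, fluorescent primer extension and capillary electrophoresis, with gain or loss fitted relative to DMSO. Transfected HepG2 cells carrying endogenous-TF-driven cis reporters were exposed to chemicals for 24 hours.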

Assay [2] can be described thus: ATG_EGR_CIS: Attagene CIS-FACTORIAL HepG2 Assay for human Early Growth Response 1 (EGR1) (AID 2282938). The following applies: HepG2 Attagene CIS-FACTORIAL EGR reporter mRNA; actives raise or lower the signal. An outline of the steps:
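After 24 h compound exposure, RNA from reporter-transfected HepG2 cells was reverse-transcribed, PCR-amplified, fluorescently labelled and resolved by capillary electrophoresis. EGR1 reporter transcript changes, up or down, were fitted against DMSO, reflecting endogenous transcription-factor activity.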

Assay [3] is described as follows: ATG_M_19_CIS: Attagene CIS-FACTORIAL HepG2 Assay for M19 Transcription Factor (Internal Marker) (AID 2282939). The conditions noted are these: HepG2 Attagene CIS-FACTORIAL M19 internal marker reporter; actives raise or lower the signal. Summed up:
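Chemical-treated HepG2 (24 h) with MRTU constructs; reporter transcripts detected by fluorescent RT-PCR fragment analysis on capillary electrophoresis. Internal background marker, DMSO as baseline.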

The nature of assay [4]: ATG_ERE_CIS: Attagene CIS-FACTORIAL HepG2 Assay for Estrogen Response Element (ERE) (AID 2282940). The following applies: HepG2 ERE cis-reporter, Attagene RNA transcript; actives raise or lower the signal. An outline of the steps: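 Human liver cells (HepG2) bearing transiently transfected, promoter-regulated reporter units were exposed 24 h. Reporter mRNA induction was detected by capillary electrophoresis of labelled RT-PCR products and fitted bidirectionally to DMSO.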

Assay [5] can be described thus: ATG_Ets_CIS: Attagene CIS-FACTORIAL HepG2 Assay for human Erythroblast Transformation Specific (ETS) (AID 2282941). The following applies: HepG2 ETS cis-reporter transcription, actives raise or lower the signal. An outline of the steps:
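Endogenous transcription factor activity read as reporter mRNA via RT-PCR and capillary electrophoresis, with gain or loss fitted bidirectionally against DMSO. Human HepG2 liver cells, transiently transfected CIS reporter constructs, 24 h exposure.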

Assay [6] concerns the target Hepatocyte nuclear factor 3-beta (Homo sapiens) (UniProt Q9Y261). Description: ATG_FoxA2_CIS: Attagene CIS-FACTORIAL HepG2 Assay for human Forkhead box A2 (FOXA2) (AID 2282942). The following applies: HepG2 cis-reporter transcription factor activity, 24 h; actives raise or lower the signal. An outline of the steps:
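Endogenous transcription factor activity is captured via cis-element-driven reporter transcripts in transfected HepG2. Total RNA taken at 24 h post-dosing; labelled RT-PCR products resolved by capillary electrophoresis. Gain or loss fitted versus DMSO.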

Assay [7] in a line: ATG_FoxO_CIS: Attagene CIS-FACTORIAL HepG2 Assay for human Forkhead box O (FoxO) (AID 2282943). The conditions noted are these: HepG2 Attagene cis-reporter, FoxO element, mRNA; actives raise or lower the signal. Summed up:
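HepG2 cells transiently transfected with cis-element-driven reporter units report endogenous FoxO activity. After 24 h chemical exposure, reporter mRNA quantified by RT-PCR, fluorescent labeling, HpaI digestion and capillary electrophoresis; bidirectional fit versus DMSO.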

Assay [8] in a line: ATG_GATA_CIS: Attagene CIS-FACTORIAL HepG2 Assay for human GATA Binding Protein (AID 2282944). The conditions noted are these: HepG2 GATA cis-element reporter, Attagene multiplex mRNA; actives raise or lower the signal. An outline of the steps:
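Transfected cis-reporter HepG2 cells were treated with chemicals for 24 hours. Total RNA was then converted to cDNA, amplified with reporter-specific primers and analysed by fluorescent capillary electrophoresis, using DMSO-treated wells as baseline.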

Assay [9] can be described thus: ATG_GLI_CIS: Attagene CIS-FACTORIAL HepG2 Assay for human Zinc Finger Protein GLI1 (AID 2282945). The conditions noted are these: HepG2, Attagene cis-factorial reporter mRNA, GLI element; actives raise or lower the signal. Summed up: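 Transiently transfected HepG2 cells report endogenous transcription factor activity via cis-element-driven reporter units. After 24 h compound exposure, reporter mRNA was measured by RT-PCR with capillary electrophoresis; bidirectional fitting against DMSO baseline.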

A short description of assay [10]: ATG_GRE_CIS: Attagene CIS-FACTORIAL HepG2 Assay for human Glucocorticoid Response Elements (GRE) (AID 2282947). The following applies: HepG2 GRE cis-reporter, Attagene multiplex mRNA; actives raise or lower the signal. Summed up:
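Read-out: fluorescent reporter-transcript fragments separated by capillary electrophoresis after RT-PCR. Transiently transfected HepG2 cells carrying cis-element-driven reporter units were dosed for 24 h; gain or loss of signal fitted against DMSO control.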

Assay [11] can be described thus: ATG_ISRE_CIS: Attagene CIS-FACTORIAL HepG2 Assay for human Interferon Regulatory Factor 1 (IRF1) binding to an Interferon-Stimulated Response Element (ISRE) (AID 2282948). The conditions noted are these: HepG2 ISRE cis-reporter (Attagene), mRNA transcription readout; actives raise or lower the signal. Summed up: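 Endogenous transcription factor activity read as reporter transcript abundance via RT-PCR and capillary electrophoresis. HepG2 cells transiently transfected, 24 h chemical exposure. Gain or loss fitted against DMSO baseline.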

A short description of assay [12]: ATG_M_32_CIS: Attagene CIS-FACTORIAL HepG2 Assay for M32 Transcription Factor (Internal Marker) (AID 2282949).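 Note: background control marker of the multiplexed CIS panel rather than a real target.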 The following applies: HepG2 Attagene cis-factorial M32 reporter, mRNA; actives raise or lower the signal. An outline of the steps: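 Using DMSO as baseline, bidirectional curve fits were applied to reporter mRNA signals. These came from transiently transfected HepG2 cells exposed for 24 h, with RNA analysed by RT-PCR, FAM primer extension, HpaI digestion and CE.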

Assay [13] is described as follows: ATG_M_06_CIS: Attagene CIS-FACTORIAL HepG2 Assay for M06 Transcription Factor (Internal Marker) (AID 2282950). The conditions noted are these: HepG2 Attagene CIS-FACTORIAL M06 internal marker reporter; actives raise or lower the signal. An outline of the steps: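 Cells (HepG2, transiently carrying cis-driven reporter units) receive chemical for 24 h before RNA isolation. Reporter cDNA is PCR-amplified, FAM-labelled by primer extension, HpaI-digested and sized on a capillary analyser.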

The target in assay [14] is Hypoxia-inducible factor 1-alpha (Homo sapiens) (UniProt Q16665). Description: ATG_HIF1a_CIS: Attagene CIS-FACTORIAL HepG2 Assay for human Hypoxia Inducible Factor 1 (HIF1A) (AID 2282951). The conditions noted are these: HepG2 Attagene cis-factorial HIF1a reporter transcription; actives raise or lower the signal. An outline of the steps: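 Activity is fitted in both directions relative to DMSO. Reporter transcripts are read by RT-PCR, fluorescent primer extension and capillary electrophoresis after 24 h chemical treatment. The cells are HepG2 carrying transiently transfected cis-element-driven reporter units responding to endogenous factors.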

For assay [15], the target named is Hepatocyte nuclear factor 6 (Homo sapiens) (UniProt Q9UBC0). Description: ATG_HNF6_CIS: Attagene CIS-FACTORIAL HepG2 Assay for human Hepatocyte Nuclear Factor 6 (HNF6) (AID 2282952). The conditions noted are these: HepG2 Attagene cis-factorial HNF6 reporter transcription; actives raise or lower the signal. An outline of the steps: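 First, HepG2 cells were transfected with the multiplexed cis reporter library and dosed with chemical for 24 h. Next, RNA was reverse-transcribed, PCR-amplified and fluorescently labelled. Finally, HpaI-digested fragments were read by capillary electrophoresis.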

Assay [16] has as its target Heat shock factor protein 1 (Homo sapiens) (UniProt Q00613). The assay can be described thus: ATG_HSE_CIS: Attagene CIS-FACTORIAL HepG2 Assay for human Heat Shock Transcription Factor 1 (HSE) (AID 2282953). The following applies: HepG2 HSE cis-reporter, Attagene RNA transcription; actives raise or lower the signal. An outline of the steps: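 Liver-derived HepG2 cells carry transiently introduced multiple reporter units governed by cis promoters. Reporter RNA measured 24 h post-dose through reverse transcription, PCR amplification, fluorescent labelling and capillary electrophoresis, normalised to DMSO.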

The nature of assay [17]: ATG_MRE_CIS: Attagene CIS-FACTORIAL HepG2 Assay for human Metal Responsive Element (MRE) (AID 2282954). The conditions noted are these: HepG2 MRE cis-reporter transcription, Attagene multiplex; actives raise or lower the signal. An outline of the steps:
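RT-PCR/capillary electrophoresis readout of reporter mRNA, 24 h post-dosing, in HepG2 cells transfected with multiplexed cis-regulated reporter constructs. Gain or loss of signal fitted bidirectionally against DMSO baseline.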

The target in assay [18] is Paired box protein Pax-6 (Homo sapiens) (UniProt P26367). The assay can be described thus: ATG_Pax6_CIS: Attagene CIS-FACTORIAL HepG2 Assay for human Paired Box 6 (PAX6) (AID 2282956). The conditions noted are these: HepG2 CIS-FACTORIAL PAX6 reporter transcription, RNA readout; actives raise or lower the signal. An outline of the steps:
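Read-out is reporter transcript level, measured by RT-PCR with fluorescent primer extension and capillary electrophoresis after 24 h dosing of transfected HepG2 cells. Activity in either direction fitted relative to DMSO control.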

The nature of assay [19]: ATG_PBREM_CIS: Attagene CIS-FACTORIAL HepG2 Assay for human Phenobarbital-responsive Enhancer Module (PBREM) (AID 2282955). The following applies: HepG2 PBREM cis-reporter, Attagene multiplexed transcription; actives raise or lower the signal. An outline of the steps: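 Endogenous transcription factor activity was read from reporter transcripts in transiently transfected human HepG2 liver cells after 24 h dosing. RT-PCR products were fluorescently labelled, HpaI-cut and sized by capillary electrophoresis; activity fitted bidirectionally against DMSO baseline.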

The target of assay [20] is Bile acid receptor (Homo sapiens) (UniProt Q96RI1). Description: ATG_IR1_CIS: Attagene CIS-FACTORIAL HepG2 Assay for human Nuclear Receptor Subfamily 1 Group H Member 4 (NR1H4), IR1 submotif (AID 2282946). The conditions noted are these: IR1 reporter transcription, actives raise or lower the signal. Summed up:
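Fluorescence of capillary-separated, HpaI-digested RT-PCR reporter products gave IR1-element mRNA induction in HepG2 cells 24 h after dosing. Endogenous transcription factors drove the cis-regulated reporters; activity was fitted bidirectionally against DMSO.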

The source made the active and inactive calls. Rule for the calls: active = hit-call score of the fitted dose curve at least 0.9, where 1 is the maximum; inactive = score below 0.9.

Sequence of Paired box protein Pax-6 (Homo sapiens) (P26367 whole entry, looked up): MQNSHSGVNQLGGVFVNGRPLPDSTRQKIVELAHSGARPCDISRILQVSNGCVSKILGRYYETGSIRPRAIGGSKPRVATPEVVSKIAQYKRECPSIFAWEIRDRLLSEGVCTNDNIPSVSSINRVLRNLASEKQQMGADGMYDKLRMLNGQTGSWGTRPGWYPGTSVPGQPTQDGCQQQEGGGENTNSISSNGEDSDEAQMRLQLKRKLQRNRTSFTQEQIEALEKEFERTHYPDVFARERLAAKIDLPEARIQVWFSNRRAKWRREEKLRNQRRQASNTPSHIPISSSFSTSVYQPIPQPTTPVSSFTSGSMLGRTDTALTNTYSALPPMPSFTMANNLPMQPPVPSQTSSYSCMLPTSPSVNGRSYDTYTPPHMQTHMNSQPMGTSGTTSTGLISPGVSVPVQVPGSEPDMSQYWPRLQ
Sequence of Heat shock factor protein 1 (Homo sapiens) (Q00613 whole entry, looked up): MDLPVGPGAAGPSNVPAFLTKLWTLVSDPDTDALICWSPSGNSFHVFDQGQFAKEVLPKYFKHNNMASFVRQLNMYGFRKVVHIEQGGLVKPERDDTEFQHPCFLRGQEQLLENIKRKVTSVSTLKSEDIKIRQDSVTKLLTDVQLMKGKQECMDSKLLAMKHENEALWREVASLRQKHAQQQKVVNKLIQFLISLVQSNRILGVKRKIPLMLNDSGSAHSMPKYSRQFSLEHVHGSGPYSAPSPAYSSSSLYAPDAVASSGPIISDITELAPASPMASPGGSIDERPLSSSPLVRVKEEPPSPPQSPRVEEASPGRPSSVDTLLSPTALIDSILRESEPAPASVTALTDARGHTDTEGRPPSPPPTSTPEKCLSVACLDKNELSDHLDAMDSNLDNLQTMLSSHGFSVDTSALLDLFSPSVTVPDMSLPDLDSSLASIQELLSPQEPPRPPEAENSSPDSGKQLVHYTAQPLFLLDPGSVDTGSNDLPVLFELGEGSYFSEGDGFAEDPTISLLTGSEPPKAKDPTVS
Sequence of Hypoxia-inducible factor 1-alpha (Homo sapiens) (Q16665 whole entry, looked up): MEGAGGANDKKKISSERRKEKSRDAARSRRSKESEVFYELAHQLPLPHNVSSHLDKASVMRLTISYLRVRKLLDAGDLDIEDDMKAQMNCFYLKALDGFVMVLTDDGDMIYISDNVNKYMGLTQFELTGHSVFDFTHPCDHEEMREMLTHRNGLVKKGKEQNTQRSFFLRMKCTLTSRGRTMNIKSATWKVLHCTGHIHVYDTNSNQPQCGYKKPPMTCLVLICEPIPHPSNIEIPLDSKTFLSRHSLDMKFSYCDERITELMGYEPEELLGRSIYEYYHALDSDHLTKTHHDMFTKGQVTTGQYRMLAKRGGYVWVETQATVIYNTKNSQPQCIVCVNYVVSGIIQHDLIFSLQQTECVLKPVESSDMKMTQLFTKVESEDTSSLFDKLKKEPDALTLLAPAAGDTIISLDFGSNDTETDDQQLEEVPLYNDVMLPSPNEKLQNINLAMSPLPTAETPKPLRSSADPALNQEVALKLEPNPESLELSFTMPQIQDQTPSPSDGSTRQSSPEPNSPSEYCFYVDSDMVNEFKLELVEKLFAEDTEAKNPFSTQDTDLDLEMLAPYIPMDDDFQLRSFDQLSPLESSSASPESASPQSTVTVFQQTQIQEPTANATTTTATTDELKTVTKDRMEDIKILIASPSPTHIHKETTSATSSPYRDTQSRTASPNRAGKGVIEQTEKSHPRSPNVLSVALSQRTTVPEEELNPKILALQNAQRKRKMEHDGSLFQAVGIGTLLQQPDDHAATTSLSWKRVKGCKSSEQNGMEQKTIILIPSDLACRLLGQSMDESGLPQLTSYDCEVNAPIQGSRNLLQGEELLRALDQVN
Sequence of Hepatocyte nuclear factor 3-beta (Homo sapiens) (Q9Y261 whole entry, looked up): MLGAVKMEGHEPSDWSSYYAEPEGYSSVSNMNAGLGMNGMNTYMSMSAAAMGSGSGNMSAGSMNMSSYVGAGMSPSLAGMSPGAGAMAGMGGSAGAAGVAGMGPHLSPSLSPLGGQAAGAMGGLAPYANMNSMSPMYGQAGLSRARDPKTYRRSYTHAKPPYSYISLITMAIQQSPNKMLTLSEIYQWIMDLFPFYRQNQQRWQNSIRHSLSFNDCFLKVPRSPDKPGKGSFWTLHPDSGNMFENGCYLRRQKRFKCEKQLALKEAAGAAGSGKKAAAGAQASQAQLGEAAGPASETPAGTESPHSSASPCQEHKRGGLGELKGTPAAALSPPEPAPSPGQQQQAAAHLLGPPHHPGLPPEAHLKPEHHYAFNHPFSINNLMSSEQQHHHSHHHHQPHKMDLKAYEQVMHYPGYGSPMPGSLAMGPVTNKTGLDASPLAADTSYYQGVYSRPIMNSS
Sequence of Hepatocyte nuclear factor 6 (Homo sapiens) (Q9UBC0 whole entry, looked up, the tested form may be a part): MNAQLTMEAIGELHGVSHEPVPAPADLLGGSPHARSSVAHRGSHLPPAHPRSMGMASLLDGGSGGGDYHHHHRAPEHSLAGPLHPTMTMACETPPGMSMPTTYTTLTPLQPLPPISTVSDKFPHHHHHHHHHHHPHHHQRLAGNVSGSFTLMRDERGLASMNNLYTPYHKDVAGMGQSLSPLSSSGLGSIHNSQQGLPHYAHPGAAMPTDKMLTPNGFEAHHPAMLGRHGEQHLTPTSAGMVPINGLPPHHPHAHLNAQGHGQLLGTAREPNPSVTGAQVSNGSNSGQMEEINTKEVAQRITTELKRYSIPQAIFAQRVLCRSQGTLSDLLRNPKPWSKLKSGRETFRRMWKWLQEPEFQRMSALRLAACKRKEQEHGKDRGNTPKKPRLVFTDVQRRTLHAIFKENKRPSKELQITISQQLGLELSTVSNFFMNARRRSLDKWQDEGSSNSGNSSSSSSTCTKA
Sequence of Bile acid receptor (Homo sapiens) (Q96RI1 whole entry, looked up): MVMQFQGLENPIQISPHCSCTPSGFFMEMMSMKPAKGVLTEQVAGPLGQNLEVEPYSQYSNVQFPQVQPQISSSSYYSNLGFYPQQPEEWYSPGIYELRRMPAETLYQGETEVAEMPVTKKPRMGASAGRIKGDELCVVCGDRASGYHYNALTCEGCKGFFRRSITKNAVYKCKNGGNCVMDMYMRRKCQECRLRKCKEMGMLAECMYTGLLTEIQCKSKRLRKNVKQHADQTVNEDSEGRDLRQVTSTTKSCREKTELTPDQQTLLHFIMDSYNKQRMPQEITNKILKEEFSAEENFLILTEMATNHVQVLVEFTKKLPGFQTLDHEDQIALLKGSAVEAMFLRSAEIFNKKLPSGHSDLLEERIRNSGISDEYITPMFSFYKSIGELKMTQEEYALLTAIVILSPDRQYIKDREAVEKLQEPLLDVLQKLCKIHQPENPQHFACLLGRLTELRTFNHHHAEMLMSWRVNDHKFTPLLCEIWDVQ

Consider `CC(=O)CN(CC(C)=O)N=O`, for which the result in assay [1], in [2], in assay [3], in assay [4], in assay [5] and in assay [6] was inactive. Besides, the call in assay [7], in assay [8], in assay [9], in assay [10], in assay [11] and in assay [12] was inactive. For the same molecule, the call in assay [13], in assay [14], in assay [15], in assay [16], in assay [17] and in [18] was inactive.
For `O=C(NC(=O)c1c(F)cccc1F)Nc1cc(Cl)c(F)c(Cl)c1F`, the outcome in [1], in assay [2], in assay [3], in [4], in assay [5] and in [6] was inactive. Besides, the call in assay [7], in assay [8], in [9], in assay [10], in assay [11] and in assay [13] was inactive. Also, the result in assay [14], in assay [15], in [17], in [19] and in assay [18] was inactive.
`CCNc1nc(NCC)nc(SC)n1`: the call in [1], in [2], in assay [3], in [4], in assay [5] and in assay [6] was inactive. For the same molecule, the molecule was called inactive in assay [7], in assay [9], in [10], in [11], in assay [12] and in [13]. The molecule was classed as inactive in [14], in [15], in assay [16], in assay [17], in [19] and in assay [18].
For `O=c1[nH]c2ccccc2n1C1CCN(CCCC(c2ccc(F)cc2)c2ccc(F)cc2)CC1`, the call in assay [1], in assay [2], in assay [3], in [5], in [6] and in assay [7] was inactive. The molecule was called inactive in assay [9], in assay [20], in assay [10], in [12], in assay [13] and in assay [15]. Moreover, the result in [16], in assay [17] and in [18] was inactive. For the same molecule, the AC50 in assay [4] is 4.17 µM (active); in [11], 3.71 µM (active).

As a reminder, the AC50 is the concentration giving half of the maximal activity seen.
